Data reported in PubChem BioAssay.
A number with no mark means an inactive call. No rule for the calls is given here.

target: Pantothenate synthetase (Mycobacterium tuberculosis (strain ATCC 25618 / H37Rv)) (UniProt P9WIL5); test: Coupled enzyme confirmation of inhibitors against recombinant Mtb PanC (AID 375); conditions: coupled enzyme assay; at 10 µM, stronger effect = higher value;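 also: 0% = full reaction with vehicle and 100% = no enzyme background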
Sequence (P9WIL5 whole entry, looked up): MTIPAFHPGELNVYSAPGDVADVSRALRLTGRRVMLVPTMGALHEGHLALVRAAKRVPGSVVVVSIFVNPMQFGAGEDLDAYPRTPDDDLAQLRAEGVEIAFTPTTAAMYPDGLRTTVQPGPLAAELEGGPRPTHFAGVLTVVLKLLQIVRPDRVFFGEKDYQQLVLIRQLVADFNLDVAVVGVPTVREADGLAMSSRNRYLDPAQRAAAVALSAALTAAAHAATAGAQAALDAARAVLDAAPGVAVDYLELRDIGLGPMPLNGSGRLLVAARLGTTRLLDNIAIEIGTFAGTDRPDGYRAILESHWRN

SMILES	inhibition [%]
CCN(CC)CCNC(=O)C1CCN(S(=O)(=O)N2CCCCC2)CC1	0
O=C(NCCN1CCCCCC1)c1ccc(CS(=O)(=O)c2ccc(Br)cc2)o1	0
Nc1nc(N)c2nc(-c3ccccc3)c(N)nc2n1	0
N#CCOc1nc(N2CCOCC2)nc(N2CCOCC2)n1	0
COc1ccc(N2CCN(CCCNS(=O)(=O)c3c(C)noc3/C=C/N(C)C)CC2)cc1	15
c1ccc(CNC2=NCCC2)nc1	0
COC(=O)CCCCCc1ccc(C(C)=O)s1	4
CCOC(=O)Nc1nnc(-c2ccccc2OC)s1	0
CC1(C)CC(=O)C2=C(C1)OC(N)=C(C#N)C2C1CC=CCC1 (stereo not drawn)	1
COC(=O)CC1SC(=O)NC1=O (stereo not drawn)	0
Cc1ccc(Nc2nc(CSc3nnnn3C)cs2)cc1	0
CCOC(=O)c1ccccc1NC(=O)c1ccc2c(=O)n3c(nc2c1)CCCCC3	0
O=S(=O)(c1ccc(Oc2ccc(-c3nnco3)cc2)nc1)N1CCC(Cc2ccccc2)CC1	0
Cc1ccc(-c2nc(N)n(C(=O)c3cccnc3)n2)cc1	0
Cc1cccc(N2C(=O)CC(N3CCN(C(=O)c4ccccc4)CC3)C2=O)c1 (stereo not drawn)	5
COc1cccc(-c2nnc(NC(=O)c3ccccc3Br)o2)c1	0
NC(=O)C1(N2CCCCC2)CCN(CC(=O)Nc2cc(Cl)ccc2Cl)CC1	3
COc1ccc(NS(=O)(=O)c2ccc(NC(C)=O)cc2)cc1OC	0
Cc1cncn1CCc1nc2c3ccccc3nc(=S)n2[nH]1	7
Cn1c(=O)c(NC(=O)c2ccccc2)c2n(c1=S)CCCCC2	0
C=CCn1c(SCC(=O)c2cc(C)n(C(C)COC)c2C)nc2sc(C)c(C)c2c1=O (stereo not drawn)	4
CCOC(=O)c1oc2ccccc2c1NC(=O)c1cccc(OC)c1OC	0
c1cc2c(cc1C1=Nn3c(nnc3C3CCCCC3)SC1)OCO2	0
